# Compound activity as filed in PubChem.
# Rows were chosen to be rich in hits. Some 21% of all compounds tested hit in one or more screens of this group.
# Pf growth 96h – P. falciparum growth inhibition at 96 hours | P. falciparum luciferase reporter growth, 96 h | Potency, µM (titrated, usually from 28.7 µM), for the others: top-dose activity change, negative = inhibition, hits mostly inhibitors | actives 6.9% (n = 320,000) | AID 504834; note: potency is the fitted concentration of half-maximal effect; % is set by controls: 0 for no effect and ±100 for the full control effect
#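 Erythrocytes infected with luciferase-expressing P. falciparum were dispensed at 2% hematocrit and 0.05% parasitemia (final), then incubated with compounds 96 hours at 37 C in 5% CO2. Luminescence after detection reagent addition reported growth.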
# HCV inhibitor – inhibitors of hepatitis C virus infection | Huh7.5.1 HCVcc-Cre infection, luciferase reporter, 44 h | Potency, µM (titrated, usually from 41.8 µM), for inactives: top-dose activity change, negative = inhibition, most hits filed as inhibitors | actives 3.4% (n = 340,000) | AID 651820; note: potency is the fitted concentration of half-maximal effect; % is set by controls: 0 for no effect and ±100 for the full control effect
#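 HCVcc-Cre virus at an moi near 0.5 was added right after compound to cells cultured 4 h from seeding (1,000 cells/well). Luciferase activity was determined 44 h later, 15 min after substrate addition at RT.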
# Shiga inhibitor – Shiga toxin inhibition; actives 9.2% (n = 290,000); inhibition, % at 38.7 µM; Vero cells, Shiga toxin protein synthesis inhibition reporter; in the data active = inhibition mostly above about 28%, no sharp cut-off; inactive = mostly below about 43%; note: 0% is about no effect
# Cycloheximide cs – affects cycloheximide protein synthesis inhibition readout, counter-screen; actives 12% (n = 300,000); max response, %; AID 2314; cell reporter, cycloheximide protein synthesis inhibition counterscreen; in the data active = max response mostly above about 13%, no sharp cut-off; inactive = mostly below about 14%; note: read at 38.3 µM for the half of the compounds with a filed dose; 0% is about no effect
# Pf growth 48h – inhibits P. falciparum growth in the first generation, 48 h | P. falciparum luciferase growth in erythrocytes, 48 h | Potency, µM (titrated, usually from 28.7 µM), without a hit: top-dose activity change, negative = inhibition, hits mostly inhibitors | actives 5.9% (n = 310,000) | AID 504832; note: potency is the fitted concentration of half-maximal effect; % is set by controls: 0 for no effect and ±100 for the full control effect
#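 A one-generation exposure of luciferase-tagged malaria parasites in RPMI 1640/Albumax erythrocyte culture, 37 C and 5% CO2. Inhibition is inferred from decreased luminescence after adding detection reagent.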
# HCMV inh – blocks human cytomegalovirus replication; HFF cells, HCMV-luciferase reporter, 72 h; stronger effect = lower value; activity change, negative = inhibition, % at 57.5 µM; actives 4.5% (n = 410,000); AID 1259415; in the data active = activity change below about -60%; inconclusive = no clear call, values can overlap the other calls; inactive = above about -39%; note: % is set by controls: 0 for no effect and ±100 for the full control effect
#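 Two compound doses tested in HFFs infected with HCMV-luciferase, MOI 1 PFU/cell, 72 h at 37C. Lysate luminescence read with OneGlo; data normalized against buffer-only and 10uM Salinomycin inhibitor controls.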
# The depositor's hits bear a star; i = inactive; ? = inconclusive; . = not tested or not shown. Unless noted, calls come from the whole dose curve; as a rule, active = well fitted inhibition curve with a large enough effect; inconclusive = small, poorly fitted or top-dose-only effect, or another doubt; inactive = no such curve, though single readings can be large or run the other way.
SMILES,Pf growth 96h,HCV inhibitor,Shiga inhibitor,Cycloheximide cs,Pf growth 48h,HCMV inh
CC1=CC(=O)C2=C(C)CC(O)C3C(C)C(=O)OC3C12 (stereo not drawn),13µM*,19%,-16,-2,-3%,37
COc1ccc(Cl)cc1-c1cc(C(=O)NCc2ccccc2)[nH]n1,.,.,.,.,.,82
O=c1c2ccccc2nc(/C=C/c2ccccc2O)n1-c1ccc(Br)cc1,.,.,.,.,.,-63*
Cc1cc(C)c2nc(N(CCCN(C)C)C(=O)c3ccc4c(c3)OCCO4)sc2c1,7.4µM*,11µM*,.,.,10µM*,?
CCc1ccc(CCC(=O)Nc2ncc(Cc3ccccc3Cl)s2)o1,?,?,13,6,-4%,-61*
CCOc1ccc(-c2nc(C#N)c(NCC(C)C)o2)cc1,.,-20%,15,-1,?,-24
O=C(N/N=C/c1ccc2c(c1)OCO2)C1CC1,96%,16%,49*,37*,108%,11
O=C(NCCS(=O)(=O)NCc1ccccc1)c1ccc2c(c1)OCO2,-22%,6%,.,.,46%,-3
COc1ccc(NC(=O)C/C(C)=N/NC(=O)C2CCCCC2)c([N+](=O)[O-])c1,10µM*,-15%,8,7,31%,-7
CC(C)C(=O)N/N=C/c1ccc(OCc2ccccc2)cc1,59%,-17%,27,3,18%,-6
Cc1ccc(NC(=O)Cn2nc(C)n3cccc3c2=O)c(C)c1,.,.,.,.,.,-24
Cn1cnc2cc(NS(=O)(=O)c3ccc(Br)cc3)ccc21,7%,19%,-13,-3,-2%,7
CN(C)c1cccc(C(=O)NNC(=O)CSc2ccccc2)c1,15%,4%,26,13*,6%,-34
COc1ccc(C(=O)C2CCCN(Cc3cc(C)c(O)c(C)c3)C2)c(OC)c1 (stereo not drawn),?,?,3,4,?,10
Cc1ccc(S(=O)(=O)N(C)C)cc1NC(=S)NC(C)CCCC(C)C (stereo not drawn),-72%,?,-3,-6,?,-73*
Cc1ccc(C(=O)CC2(O)C(=O)N(CN3CCOCC3)c3ccccc32)cc1 (stereo not drawn),3%,16%,44*,18*,?,20
O=C(NCc1ccccn1)[C@@H]1CCCN1C(=O)[C@@H]1CCCN1C(=O)c1cccs1,.,.,.,.,.,-10
Oc1cc(Nc2ccncc2)cc2cccnc12,?,.,.,.,12µM*,-25
COc1ccc(-n2cnc3cc(N)ccc32)cc1,?,-6%,12,13*,?,?
COc1ccc(-c2nc3c4cnn(-c5ccccc5F)c4ncn3n2)cc1,.,.,.,.,.,20
CCN1C(=O)[C@H]2[C@@H](c3ccc(-c4ccc5c(c4)OCO5)cc3)N[C@@](Cc3ccccc3)(C(=O)OC)[C@H]2C1=O,.,-9%,.,.,.,-15
COC(=O)CN(c1ccccc1)S(=O)(=O)c1ccccc1,22%,20%,19,1,.,5
COc1ccc(-c2noc(CCC(=O)N3CCN(c4cccc(OC)c4)CC3)n2)cc1,.,?,.,.,.,11
COC(=O)[C@]1(C#N)[C@H](C)C(=O)N(C(C)C)[C@@H]1c1ccc(OC)cc1,.,.,.,.,.,5
CCCCn1nc(C(=O)Nc2c(C)n(C)n(-c3ccccc3)c2=O)c2ccccc2c1=O,15µM*,5%,.,.,?,-19
SMILES,Pf growth 96h,HCV inhibitor,Shiga inhibitor,Cycloheximide cs,Pf growth 48h,HCMV inh
CCCCOc1ccc(CNC(=O)C2CCN(c3nnc(-n4cccc4CNc4ccc(C)cc4)s3)CC2)cc1,.,.,.,.,.,6
Oc1c(/C=N/c2ccccn2)sc2ccccc12,?,14%,61*,40*,0%,-6
Cc1nc(-c2cccc(NC(=O)Nc3ccc([N+](=O)[O-])cc3)c2)no1,.,.,.,.,.,-99*
Cc1[nH]c2ccccc2c1/C=N/Nc1ccc(F)cc1F,?,-6%,30*,31*,?,.
COc1ccc(C2SCC(=O)N2CCc2ccc(OC)c(OC)c2)cc1 (stereo not drawn),23%,11µM*,22,3,?,-71*
C/C(=N\NC(=O)c1nn(C)c(C)c1Br)c1cccc(NC(=O)c2ccoc2C)c1,?,?,24*,46*,14%,-23
COc1ccc(/C=N/n2c(-c3ccco3)nc3ccccc3c2=O)cc1,?,-24%,45*,28,-27%,-38
COc1ccc2c(c1)CCc1c(C(=O)Nc3ccccc3C(F)(F)F)noc1-2,.,.,.,.,.,25
COc1ccc(S(=O)(=O)N(CCc2ccccc2)CC(=O)Nc2cc(Cl)ccc2C)cc1,.,.,.,.,.,-1
O=C(COc1ccc2ccccc2c1Br)NC(=S)Nc1cccc(CO)c1,7%,-21%,22*,51*,39%,0
CCN(CC)CCN(C(=O)C1=COCCO1)c1nc2cc(C)cc(C)c2s1,-12%,?,-8,-1,?,-21
Cc1cc(C)c(OCC(=O)Nc2ccc3c(c2)OCO3)cc1C,38%,?,16,21*,24%,21
CCc1ccc(OCC(=O)NNC(=O)c2cnccn2)c(Br)c1,?,1%,39*,18*,10µM*,100
COc1ccccc1Nc1nnc(SCC(=O)NC2CC2)s1,?,1%,.,.,?,0
CCOC(=O)c1c(C)oc2nc(C)nc(N3CCN(c4ccccc4F)CC3)c12,.,.,.,.,.,6
O=C(Nc1ccc(F)c(Cl)c1)c1cc(-c2ccco2)on1,-2%,-9%,62*,16,75%,-14
COc1ccc(-c2ncccc2O)cc1,?,18%,-10,-1,.,-15
COc1ccc2c(c1)CCc1c(C(=O)Nc3ccc(OC)cc3OC)noc1-2,.,.,.,.,.,3
CCN1CCCC1CNC(=O)C(=O)NC(C)c1ccccc1 (stereo not drawn),12µM*,2%,47,-3,14%,?
O=C(Nc1cccc(O)c1)c1cc(-c2ccc3c(c2)OCO3)on1,?,7%,-2,3,-23%,41
